Here are results for 9 compounds from PubChem BioAssay.

Experiment [1] can be described thus: A549 cell viability effects, profiling panel, calcein-AM fluorescence, 48 h, basal (AID 1162). Also: test concentration not given here. As to conditions: higher = more signal.
A short description of experiment [2]: adipocyte viability effects, profiling panel, cell-based, 3T3-L1 adipocytes, calcein-AM fluorescence, 48 h, basal (AID 1163). Also: test concentration not given here. As to conditions: 3T3-L1 adipocytes viability, higher = more signal.
Experiment [3] can be described thus: HepG2 cell viability effects, profiling panel, calcein-AM fluorescence, 48 h, basal (AID 1164). Also: test concentration not given here. Conditions: higher = more signal.
Experiment [4] can be described thus: MM1S cell viability effects, profiling panel, calcein-AM fluorescence, 48 h, basal (AID 1165).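 Also: viability of MM1S multiple myeloma cells under basal unstimulated conditions; test concentration not given here.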 As to conditions: higher = more signal.
A short description of experiment [5]: basal RPMI8226 viability, no added stimulus, profiling panel, cell-based, calcein-AM fluorescence, 48 h, PK04 Diversity Set (AID 1166).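 Also: cells grown under basal conditions without added stimulus; test concentration not given here.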 Conditions: RPMI8226 myeloma viability, higher = more signal.
Experiment [6] is described as follows: basal HepG2 mitochondrial membrane potential changes, profiling panel, cell-based, JC-1 fluorescence, 24 h, 100 nL compound (AID 1167). Also: test concentration not given here. As to conditions: higher = more signal.
Experiment [7] in a line: basal 3T3-L1 adipocyte mitochondrial potential changes, profiling panel, cell-based, JC-1 fluorescence, 3T3-L1 adipocytes, 24 h, 100 nL compound (AID 1168). Also: test concentration not given here. Conditions: JC-1 mitochondrial fluorescence, higher = more signal, called active from +8 up or from −8 down.
The nature of experiment [8]: basal RPMI8226 mitochondrial membrane potential changes, profiling panel, cell-based, JC-1 fluorescence, 24 h, 100 nL compound (AID 1169). Also: test concentration not given here. As to conditions: RPMI8226 myeloma, JC-1 mitochondrial potential fluorescence, higher = more signal.
A short description of experiment [9]: basal MM1S mitochondrial membrane potential changes, profiling panel, cell-based, JC-1 fluorescence, 24 h, 100 nL compound (AID 1170). Also: test concentration not given here. As to conditions: higher = more signal.
A short description of experiment [10]: A549 lung cancer cell viability effects, profiling panel, resazurin fluorescence, 24 h, PK04 Diversity Set (AID 1171). Also: test concentration not given here. Conditions: higher = more signal, called active from +8 up or from −8 down.
Experiment [11] in a line: HepG2 liver cancer cell viability effects, profiling panel, resazurin fluorescence, 24 h, PK04 Diversity Set (AID 1172). Also: test concentration not given here. Conditions: higher = more signal. (In general: The colour change of resazurin is a common sign of viable cells or microbes.)
Experiment [12] in a line: basal S. cerevisiae growth modulation, no modifier, primary screen, OD600, strain BY4716, 24 h, basal condition (AID 1173). Conditions: OD600, 24 h, higher = more signal, called active from +8 up or from −8 down.
The nature of experiment [13]: MM1S myeloma cell viability, profiling panel, resazurin fluorescence, basal, 24 h, PK04 Diversity Set (AID 1174).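 Also: MM1S multiple myeloma cell line; test concentration not given here.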 As to conditions: higher = more signal, called active from +8 up or from −8 down.
The target in experiment [14] is Dihydroorotate dehydrogenase (quinone), mitochondrial (Plasmodium falciparum (isolate 3D7)) (UniProt Q08210). The experiment in a line: PfDHODH enzyme inhibitors, primary screen, biochemical, C-terminal His tag, absorbance 600 nm (AID 1175).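 Also: recombinant parasite enzyme with a five histidine tag at its C terminus; test concentration not given here.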 As to conditions: DCIP absorbance 600 nm, higher = more signal, called active from +8 up or from −8 down.
Dihydroorotate dehydrogenase (quinone), mitochondrial (Plasmodium falciparum (isolate 3D7)), sequence (Q08210 whole entry, looked up): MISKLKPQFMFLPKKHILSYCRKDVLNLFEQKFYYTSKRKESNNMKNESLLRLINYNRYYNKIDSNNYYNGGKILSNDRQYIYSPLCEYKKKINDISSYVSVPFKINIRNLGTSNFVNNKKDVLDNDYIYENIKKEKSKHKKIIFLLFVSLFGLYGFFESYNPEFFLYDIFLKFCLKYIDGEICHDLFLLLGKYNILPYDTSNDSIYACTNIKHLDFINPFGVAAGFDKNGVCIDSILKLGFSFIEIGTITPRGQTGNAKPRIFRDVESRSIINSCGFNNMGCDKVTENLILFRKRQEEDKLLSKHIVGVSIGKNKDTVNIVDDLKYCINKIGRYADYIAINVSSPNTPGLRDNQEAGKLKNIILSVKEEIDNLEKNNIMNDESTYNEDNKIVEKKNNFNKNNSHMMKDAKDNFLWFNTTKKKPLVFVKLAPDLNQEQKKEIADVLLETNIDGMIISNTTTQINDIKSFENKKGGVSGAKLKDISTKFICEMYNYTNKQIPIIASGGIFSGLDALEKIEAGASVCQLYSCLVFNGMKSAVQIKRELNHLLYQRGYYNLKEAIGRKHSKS
Experiment [15] in a line: P. aeruginosa biofilm formation inhibitors, primary screen, strain PAO1, LB-PBS medium, absorbance 600 nm (AID 1176). Also: test concentration not given here. Conditions: P. aeruginosa PAO1 growth/biofilm, A600, 12 h; higher = more signal.
A short description of experiment [16]: S. cerevisiae RM11-1a growth modifiers, primary screen, strain RM11-1a, OD600, basal, 24 h (AID 1177).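 Also: cultures grown under basal conditions with no added stressor; test concentration not given here.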 As to conditions: OD600, 24 h, higher = more signal, called active from +8 up or from −8 down.
A short description of experiment [17]: E. coli acrAB mutant growth effects, primary screen, E. coli filamentation inducers, strain DRC39, OD650, 24 h (AID 1178).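 Also: growth measured as culture turbidity by optical density at 650 nm; test concentration not given here.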 Conditions: higher = more signal, called active from +8 up or from −8 down.
The nature of experiment [18]: E. coli acrAB mutant growth effects, primary screen, E. coli filamentation inducers, strain DRC39, OD650, 48 h (AID 1179).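 Also: screen aims at cell division blockers that make cells filament.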 Conditions: E. coli DRC39 delta-acrAB growth, higher = more signal, called active from +8 up or from −8 down.
The nature of experiment [19]: RPMI8226 myeloma cell viability, profiling panel, resazurin fluorescence, basal, 24 h, PK04 Diversity Set (AID 1180).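 Also: RPMI8826 multiple myeloma cell line at 5000 cells per well; test concentration not given here.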 Conditions: higher = more signal.
The target of experiment [20] is E3 ubiquitin-protein ligase XIAP (Homo sapiens) (UniProt P98170). The experiment in a line: XIAP binders, primary screen, biophysical, small-molecule microarray, fluorescence 635 nm (AID 1181).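 Also: score merges 667 nm emission and signal to noise over triplicate slides.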 As to conditions: small-molecule microarray binding, higher = more signal.
E3 ubiquitin-protein ligase XIAP (Homo sapiens), sequence (P98170 whole entry, looked up): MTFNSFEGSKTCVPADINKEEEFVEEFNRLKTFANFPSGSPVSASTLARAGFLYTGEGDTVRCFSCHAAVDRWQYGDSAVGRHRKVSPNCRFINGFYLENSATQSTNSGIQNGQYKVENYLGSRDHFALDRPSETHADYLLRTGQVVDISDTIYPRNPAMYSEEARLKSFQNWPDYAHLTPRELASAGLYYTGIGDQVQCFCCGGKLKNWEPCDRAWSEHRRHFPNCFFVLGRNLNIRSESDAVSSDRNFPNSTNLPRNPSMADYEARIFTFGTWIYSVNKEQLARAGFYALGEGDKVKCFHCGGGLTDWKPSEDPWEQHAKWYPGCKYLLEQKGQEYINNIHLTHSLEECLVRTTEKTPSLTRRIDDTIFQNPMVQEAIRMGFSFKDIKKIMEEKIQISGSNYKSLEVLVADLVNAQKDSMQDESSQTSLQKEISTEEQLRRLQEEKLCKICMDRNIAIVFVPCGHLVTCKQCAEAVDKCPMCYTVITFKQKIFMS

Active and inactive are the calls of the source. Unless noted, no rule for the calls is given here.

As for `CC(C)[Si]1(C(C)C)OCc2cc(-c3ccc(-c4ccc(Cl)c(Cl)c4)o3)nc(-c3ccccc3)c21`, the z-score in experiment [1] was -0.715; in [2] it was 0.369; in experiment [3], -0.738; in experiment [4] it was -1.77; in [5], -1.8; in [6] it was -1.18. Further, the z-score in experiment [7] is -0.485 (inactive); in experiment [8], 0.194; in [9], 0.406; in experiment [10], 0.793 (inactive); in experiment [11] it was 0.374; in experiment [12], -0.981 (inactive). Further, the z-score in [13] is 0.797 (inactive); in experiment [15], 0.374 (inactive); in experiment [16] it was -0.219 (inactive); in experiment [17] it was -0.28 (inactive); in experiment [18], -0.725 (inactive); in experiment [19] it was 0.311. Besides, the results for the composite z-score in [14] and in experiment [20] were 0.107 (inactive) and -0.031, respectively.
On to `O=C1C2C=CC(C(O)c3cccc(O)c3)N(Nc3ccc([N+](=O)[O-])cc3)C2C(=O)N1c1ccccc1` (stereo not given), for which the z-score in [1] is -0.505; in experiment [2], -0.55; in experiment [3], -0.0586; in experiment [4], -0.0899; in experiment [5] it was 0.45; in experiment [6], -2.01. In addition, the z-score in [7] was -1.78 (inactive); in experiment [8], -0.217; in [9], -1.25; in experiment [10], 0.014 (inactive); in experiment [11], 0.0585; in experiment [12] it was 0.661 (inactive). Further, the z-score was -0.337 (inactive) in experiment [13]; -0.0601 (inactive) in [15]; 0.339 (inactive) in experiment [16]; -0.478 (inactive) in experiment [17]; -0.156 (inactive) in experiment [18]; -0.55 in experiment [19]. Besides, the results for the composite z-score in experiment [14] and in experiment [20] were 0.861 (inactive) and 0.0927, respectively.
For the compound `COc1cc2c(cc1O)C=[N+](Cc1sc3ccccc3c1Cl)CC2`, the z-score in experiment [1] is -0.47; in [2] it was 0.425; in experiment [3], -0.349; in experiment [4], -0.278; in experiment [5], -0.133; in [6], -1.06. In addition, the z-score in [7] was -0.501 (inactive); in experiment [8], -0.143; in [9] it was -0.598; in [10] it was 0.33 (inactive); in experiment [11], 0.19; in experiment [12] it was -1.04 (inactive). In addition, the z-score in [13] is -1.01 (inactive); in experiment [15], 0.034 (inactive); in experiment [16] it was -0.319 (inactive); in [17], 0.81 (inactive); in experiment [18], 0.128 (inactive); in experiment [19], -0.496. The composite z-score in experiment [14] is -1.18 (inactive); in [20] it was 0.158.
For `CCOC(=O)C1=C[C@@H](c2ccccc2)N(S(=O)(=O)c2ccc(C)cc2)[C@H]1c1ccc(OC)cc1`, the z-score in [1] is -0.841; in experiment [2], -0.0112; in experiment [3], -0.157; in experiment [4] it was -0.62; in experiment [5] it was -0.926; in experiment [6] it was 1.03. In addition, the z-score is -0.708 (inactive) in [7]; 0.692 in experiment [8]; -0.441 in [9]; 1.63 (inactive) in experiment [10]; -0.664 in experiment [11]; 1.11 (inactive) in experiment [12]. The z-score was -1.01 (inactive) in experiment [13]; 0.0236 (inactive) in experiment [15]; 0.409 (inactive) in experiment [16]; -1.06 (inactive) in experiment [17]; -0.834 (inactive) in experiment [18]; -1.24 in [19]. Moreover, the composite z-score in experiment [14] was -0.668 (inactive); in experiment [20], -0.0428.
As for `C=CC[C@H](OC(=O)Nc1ccc(SC)cc1)c1ccc(O)c2ccccc12`, the z-score in experiment [1] was -2.22; in experiment [2], -0.162; in [3], -3.05; in [4], -2.74; in experiment [5] it was -4.21; in experiment [6] it was -3.26. For the same compound, the z-score in experiment [7] was 0.41 (inactive); in [8], -1.02; in [9] it was -2.09; in experiment [10], -1.24 (inactive); in [11] it was -1.26; in experiment [12] it was -16.6 (active). For the same compound, the z-score is -6.71 (inactive) in [13]; 1.44 (inactive) in [15]; -20.3 (active) in [16]; -0.146 (inactive) in experiment [17]; -0.772 (inactive) in experiment [18]; -5.02 in experiment [19]. In addition, the composite z-score in experiment [14] is -6.87 (inactive); in experiment [20] it was 0.104.
Turning to `COC(=O)[C@@]1(Cc2ccc(OC)cc2)[C@H]2c3cc(C(=O)N(C)C)n(Cc4ccc(OC(F)(F)F)cc4)c3C[C@H]2CN1C(=O)c1ccccc1`, the z-score in experiment [1] was -1.34; in experiment [2], -0.306; in [3], -0.77; in experiment [4], -3.39; in experiment [5], -4.11; in [6], -2.18. Also, the z-score in [7] was -0.922 (inactive); in [8], -0.791; in [9], -2.79; in experiment [10], -1.36 (inactive); in [11], -0.409; in experiment [12], 0.633 (inactive). In addition, the z-score in experiment [13] is -6.89 (inactive); in [15], 0.619 (inactive); in experiment [16], 1.63 (inactive); in experiment [17], -0.728 (inactive); in experiment [18], -0.804 (inactive); in experiment [19], -3.56. Moreover, the composite z-score is 0.546 (inactive) in [14] and 0.422 in experiment [20].
On to `COC(=O)C1=CC(CCCO)=CC(c2cccs2)N(C)C=C1C(=O)OC` (stereo not given), for which the z-score in experiment [1] was -0.253; in [2] it was 0.483; in experiment [3], -0.818; in experiment [4], 0.347; in experiment [5], 0.959; in [6], -0.386. Besides, the z-score in experiment [7] was -0.195 (inactive); in [8] it was -0.294; in experiment [9], 0.549; in [10], -0.28 (inactive); in [11] it was -0.86; in experiment [12] it was 0.856 (inactive). Moreover, the z-score in experiment [13] was -0.482 (inactive); in experiment [15] it was 0.462 (inactive); in [16], 1.13 (inactive); in experiment [17], -0.187 (inactive); in [18], -0.532 (inactive); in experiment [19] it was 0.0222. Besides, the composite z-score in experiment [14] was 0.75 (inactive); in experiment [20], 0.212.
As for `CCOC(=O)C[C@H]1[C@H](OC(=O)c2cc3ccccc3oc2=O)[C@@H](NC(=O)c2ccccc2)c2cc(OCCCO)ccc2N1C(=O)c1ccccc1`, the z-score in experiment [1] was 0.102; in [2] it was 1.36; in [3] it was -0.521; in experiment [4] it was -0.836; in experiment [5] it was -2.3; in experiment [6], 1.23. Besides, the z-score is 0.434 (inactive) in experiment [7]; -0.954 in experiment [8]; 0.185 in experiment [9]; -0.238 (inactive) in [10]; -1.3 in [11]; -1.89 (inactive) in [12]. The z-score in [13] is 0.741 (inactive); in experiment [15], -1.02 (inactive); in [16], -0.0038 (inactive); in [17] it was -0.397 (inactive); in experiment [18], -0.869 (inactive); in experiment [19] it was -0.171. In addition, the composite z-score is -3.31 (inactive) in experiment [14] and -0.0559 in [20].
With `CC(C)[Si](C#CCCCC#N)(O[C@H](c1ccccc1)c1cn(Cc2ccccc2)nn1)C(C)C`, the z-score in [1] is 0.059; in experiment [2] it was -0.454; in experiment [3], -0.213; in experiment [4], 0.444; in experiment [5], -0.34; in [6] it was 0.604. Moreover, the z-score is 0.0406 (inactive) in experiment [7]; 0.993 in experiment [8]; -1.31 in experiment [9]; -0.235 (inactive) in experiment [10]; -0.538 in [11]; -6.51 (inactive) in experiment [12]. Moreover, the z-score in [13] is 0.118 (inactive); in [15], 0.584 (inactive); in experiment [16], -0.431 (inactive); in experiment [17], -0.25 (inactive); in experiment [18], 0.0331 (inactive); in [19], 0.424. For the same compound, the composite z-score in experiment [14] is -0.0054 (inactive); in experiment [20], -0.0025.
